Consider 57 sequences from paper PMC9838217, “Structure of SALL4 zinc finger domain reveals link between AT-rich DNA binding and Okihiro syndrome”.

Changes are numbered by the printed parent chain.

The target in test [1] is T1, SALL4 ZFC4 R900W (HT-SELEX) (Mus musculus, UniProt Q8BX22 870-940, R900W).
T1 sequence: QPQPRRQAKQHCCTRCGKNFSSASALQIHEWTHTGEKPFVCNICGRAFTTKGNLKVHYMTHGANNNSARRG
Nature of the test: HT-SELEX; high values mean tight binding. Particulars: protein: recombinant; vector His6-GST; dsDNA, one strand shown. In a few lines: (§1)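 Purified recombinant mouse SALL4 zinc finger cluster 4 (residues 870–940, 1 µg) was incubated with library DNA (1.5 µg first cycle, 200 ng later) in 100 µl of 10 mM Tris–HCl pH 7.5, 50 mM NaCl, poly(dI-dC) and DTT for 10 min at room temperature, with Ni2+ bead capture and reselection for up to 6 cycles in triplicate. MiSeq reads were scanned for 6-mers. Binding signal is each canonical k-mer's read fraction as fold change relative to the initial random library.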

The target in test [2] is T2, SALL4 ZFC4 G921D (HT-SELEX) (Mus musculus, UniProt Q8BX22 870-940, G921D).
T2 sequence: T1 sequence with W31R, G52D
The test is described as follows: HT-SELEX; high values mean tight binding. Particulars: protein: recombinant; vector His6-GST; dsDNA, one strand shown. An outline of the steps: as §1

With CCCGTC, the binding signal worked out at 0.236 ± 0.0162 fold-change vs cycle 0 in test [1] and 0.34 ± 0.0606 fold-change vs cycle 0 in test [2].

Take GGCGCC: the figures for the binding signal in test [1] and in test [2] were 0.0274 ± 0.00854 fold-change vs cycle 0 and 0.102 ± 0.0477 fold-change vs cycle 0, respectively.

For CGCGTA, the binding signal in test [1] is 0.224 ± 0.0194 fold-change vs cycle 0; in test [2], 0.34 ± 0.0644 fold-change vs cycle 0.

On to GACGCA, for which the binding signal in test [1] is 0.263 ± 0.0079 fold-change vs cycle 0; in test [2], 0.386 ± 0.0647 fold-change vs cycle 0.

With GCGAGC, the binding signal in test [1] turned out to be 0.103 ± 0.00798 fold-change vs cycle 0; in test [2], 0.229 ± 0.0707 fold-change vs cycle 0.

Regarding AGCTCG, the binding signal in test [1] is 0.347 ± 0.0155 fold-change vs cycle 0; in test [2] it was 0.487 ± 0.0527 fold-change vs cycle 0.

Turning to CGGACG, the binding signal in test [1] is 0.164 ± 0.00531 fold-change vs cycle 0; in test [2], 0.264 ± 0.055 fold-change vs cycle 0.

With CGCTCC, the results for the binding signal in test [1] and in test [2] were 0.165 ± 0.00419 fold-change vs cycle 0 and 0.29 ± 0.0821 fold-change vs cycle 0, respectively.

In the case of GCGCCA, the binding signal was 0.0557 ± 0.0063 fold-change vs cycle 0 in test [1] and 0.143 ± 0.0639 fold-change vs cycle 0 in test [2].

On to GCTGCA, for which the binding signal turned out to be 0.256 ± 0.0235 fold-change vs cycle 0 in test [1] and 0.379 ± 0.0774 fold-change vs cycle 0 in test [2].

ACGCCT: the binding signal was determined as 0.304 ± 0.0301 fold-change vs cycle 0 in test [1] and 0.443 ± 0.0612 fold-change vs cycle 0 in test [2].

As for CATGGC, the binding signal in test [1] worked out at 0.357 ± 0.0224 fold-change vs cycle 0; in test [2] it was 0.495 ± 0.0505 fold-change vs cycle 0.

Turning to AGAGCG, the binding signal in test [1] is 0.324 ± 0.0123 fold-change vs cycle 0; in test [2], 0.489 ± 0.067 fold-change vs cycle 0.

Turning to GCCCCC, the binding signal in test [1] stood at 0.107 ± 0.0111 fold-change vs cycle 0; in test [2] it was 0.213 ± 0.0572 fold-change vs cycle 0.

With CAGGCG, the binding signal worked out at 0.129 ± 0.00318 fold-change vs cycle 0 in test [1] and 0.24 ± 0.0647 fold-change vs cycle 0 in test [2].

For the sequence CGGCCG, the values for the binding signal in test [1] and in test [2] were 0.0289 ± 0.00511 fold-change vs cycle 0 and 0.105 ± 0.0554 fold-change vs cycle 0, respectively.

With GGCCGA, the figures for the binding signal in test [1] and in test [2] were 0.0868 ± 0.00648 fold-change vs cycle 0 and 0.196 ± 0.0603 fold-change vs cycle 0, respectively.

As to GGTATA, the binding signal was determined as 1.34 ± 0.0665 fold-change vs cycle 0 in test [1] and 1.3 ± 0.0853 fold-change vs cycle 0 in test [2].

As for CGATCG, the results for the binding signal in test [1] and in test [2] were 0.329 ± 0.0324 fold-change vs cycle 0 and 0.53 ± 0.115 fold-change vs cycle 0, respectively.

With CGCGAA, the binding signal in test [1] came out at 0.201 ± 0.0239 fold-change vs cycle 0; in test [2] it was 0.315 ± 0.0749 fold-change vs cycle 0.

For the sequence CCACCC, the binding signal in test [1] was found to be 0.298 ± 0.0277 fold-change vs cycle 0; in test [2], 0.395 ± 0.0676 fold-change vs cycle 0.

As for AGGGCG, the binding signal in test [1] was determined as 0.146 ± 0.011 fold-change vs cycle 0; in test [2], 0.26 ± 0.0708 fold-change vs cycle 0.

As for GCGGTA, the binding signal stood at 0.271 ± 0.0135 fold-change vs cycle 0 in test [1] and 0.391 ± 0.0556 fold-change vs cycle 0 in test [2].

As for AGGCCA, the values for the binding signal in test [1] and in test [2] were 0.313 ± 0.0175 fold-change vs cycle 0 and 0.446 ± 0.0657 fold-change vs cycle 0, respectively.

Regarding CGAGCG, the binding signal in test [1] was 0.115 ± 0.0072 fold-change vs cycle 0; in test [2] it was 0.24 ± 0.0639 fold-change vs cycle 0.

With AGCGCG, the binding signal in test [1] came to 0.0579 ± 0.00565 fold-change vs cycle 0; in test [2], 0.159 ± 0.0595 fold-change vs cycle 0.

On to GCGGCA, for which the binding signal in test [1] came out at 0.0597 ± 0.00711 fold-change vs cycle 0; in test [2], 0.158 ± 0.0724 fold-change vs cycle 0.

As to AGCCGC, the binding signal in test [1] was determined as 0.0699 ± 0.00939 fold-change vs cycle 0; in test [2] it was 0.174 ± 0.0601 fold-change vs cycle 0.

Take CGGCTC: the binding signal in test [1] was 0.124 ± 0.00754 fold-change vs cycle 0; in test [2], 0.242 ± 0.0735 fold-change vs cycle 0.

As to AGCGTG, the values for the binding signal in test [1] and in test [2] were 0.35 ± 0.0043 fold-change vs cycle 0 and 0.476 ± 0.0501 fold-change vs cycle 0, respectively.

As for CGGCGC, the binding signal is 0.0207 ± 0.00259 fold-change vs cycle 0 in test [1] and 0.0907 ± 0.0497 fold-change vs cycle 0 in test [2].

With CGGGCC, the binding signal was 0.0506 ± 0.00629 fold-change vs cycle 0 in test [1] and 0.15 ± 0.0772 fold-change vs cycle 0 in test [2].

In the case of CGGACA, the binding signal in test [1] amounted to 0.354 ± 0.00613 fold-change vs cycle 0; in test [2], 0.472 ± 0.0628 fold-change vs cycle 0.

As for GCGCCC, the values for the binding signal in test [1] and in test [2] were 0.0344 ± 0.0044 fold-change vs cycle 0 and 0.116 ± 0.0623 fold-change vs cycle 0, respectively.

Take GCGAAC: the binding signal in test [1] amounted to 0.281 ± 0.0107 fold-change vs cycle 0; in test [2] it was 0.417 ± 0.0584 fold-change vs cycle 0.

As to CCCGCC, the binding signal in test [1] is 0.0634 ± 0.0031 fold-change vs cycle 0; in test [2], 0.164 ± 0.0698 fold-change vs cycle 0.

Regarding CACCCC, the figures for the binding signal in test [1] and in test [2] were 0.309 ± 0.0175 fold-change vs cycle 0 and 0.407 ± 0.058 fold-change vs cycle 0, respectively.

Take GGCCCC: the results for the binding signal in test [1] and in test [2] were 0.0767 ± 0.0129 fold-change vs cycle 0 and 0.183 ± 0.0665 fold-change vs cycle 0, respectively.

On to GCCGCA, for which the figures for the binding signal in test [1] and in test [2] were 0.0591 ± 0.00535 fold-change vs cycle 0 and 0.149 ± 0.0608 fold-change vs cycle 0, respectively.

As for CGCACA, the results for the binding signal in test [1] and in test [2] were 0.229 ± 0.0112 fold-change vs cycle 0 and 0.353 ± 0.0588 fold-change vs cycle 0, respectively.

As to CCGCCC, the binding signal turned out to be 0.0662 ± 0.0114 fold-change vs cycle 0 in test [1] and 0.164 ± 0.0742 fold-change vs cycle 0 in test [2].

For the sequence GACGAC, the binding signal in test [1] was 0.342 ± 0.0283 fold-change vs cycle 0; in test [2], 0.474 ± 0.0702 fold-change vs cycle 0.

Take CTGGGC: the binding signal amounted to 0.152 ± 0.021 fold-change vs cycle 0 in test [1] and 0.273 ± 0.0783 fold-change vs cycle 0 in test [2].

As to GGCGAA, the binding signal in test [1] is 0.216 ± 0.00992 fold-change vs cycle 0; in test [2], 0.36 ± 0.0782 fold-change vs cycle 0.

With CCCCAG, the binding signal is 0.289 ± 0.0372 fold-change vs cycle 0 in test [1] and 0.38 ± 0.0427 fold-change vs cycle 0 in test [2].

Take ATTCTC: the binding signal in test [1] came out at 1.55 ± 0.0853 fold-change vs cycle 0; in test [2], 1.41 ± 0.126 fold-change vs cycle 0.

On to CCGACG, for which the binding signal was determined as 0.143 ± 0.00739 fold-change vs cycle 0 in test [1] and 0.255 ± 0.0634 fold-change vs cycle 0 in test [2].

On to GACCCC, for which the binding signal was found to be 0.276 ± 0.00974 fold-change vs cycle 0 in test [1] and 0.391 ± 0.051 fold-change vs cycle 0 in test [2].

ACTCGC: the binding signal was 0.3364 ± 0.000841 fold-change vs cycle 0 in test [1] and 0.463 ± 0.0712 fold-change vs cycle 0 in test [2].

On to CAGGGC, for which the binding signal in test [1] was 0.185 ± 0.0225 fold-change vs cycle 0; in test [2] it was 0.31 ± 0.0787 fold-change vs cycle 0.

For GCAGGC, the values for the binding signal in test [1] and in test [2] were 0.124 ± 0.00995 fold-change vs cycle 0 and 0.24 ± 0.0592 fold-change vs cycle 0, respectively.

As to CGCCTA, the binding signal in test [1] was 0.26 ± 0.0104 fold-change vs cycle 0; in test [2] it was 0.413 ± 0.0625 fold-change vs cycle 0.

Take AAGCCG: the results for the binding signal in test [1] and in test [2] were 0.241 ± 0.0209 fold-change vs cycle 0 and 0.357 ± 0.0555 fold-change vs cycle 0, respectively.

On to GACGCC, for which the figures for the binding signal in test [1] and in test [2] were 0.116 ± 0.00704 fold-change vs cycle 0 and 0.225 ± 0.0674 fold-change vs cycle 0, respectively.

As for ACGGCC, the binding signal in test [1] worked out at 0.0993 ± 0.00797 fold-change vs cycle 0; in test [2], 0.206 ± 0.0649 fold-change vs cycle 0.

Consider CCGGTC, for which the binding signal in test [1] was determined as 0.202 ± 0.0231 fold-change vs cycle 0; in test [2] it was 0.315 ± 0.0731 fold-change vs cycle 0.

For the sequence GCCACC, the binding signal in test [1] stood at 0.153 ± 0.0112 fold-change vs cycle 0; in test [2], 0.282 ± 0.0759 fold-change vs cycle 0.
